Screening data as filed in PubChem.
Most compounds without a hit are left out; they make up all but 12% or so of the library.
BAZ2B block: inhibitors of human BAZ2B bromodomain; AlphaScreen BAZ2B-H3K14Ac peptide displacement; Potency, µM (highest dose often 114 µM), hits mostly inhibitors; 360,000 tested, 4.4% active; AID 504333; also: nearly all actives have a fitted effect of over 60% in size
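AlphaScreen displacement: compounds (up to 110uM) incubated 30 min at room temperature with a preformed 50 nM BAZ2B/50 nM biotinylated H3K14Ac peptide complex in PBS pH 7.4 with Tween-20. Donor and acceptor beads at 10 ug/mL final added, 20 min light-protected before reading.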
HP1b binding inh: blocks HP1-beta chromodomain binding to methylated histone tails. Potency, µM (doses to about 114 µM), hits mostly inhibitors. AlphaScreen HP1-beta / biotin-H3K9me3 peptide binding. 390,000 tested, 0.56% active; also: nearly all actives have a fitted effect of over 70% in size
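HP1-beta protein (50 nM final) preincubated 30 min at room temperature with biotinylated H3(1-18)K9me3 peptide (50 nM) in PBS pH 7.4, 0.01% Tween-20, then compound added for 30 min. AlphaScreen streptavidin donor/nickel chelate acceptor beads (10 ug/mL final), 30 min dark, luminescence read.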
PLK1 PBD block: PLK1 (human) polo-box domain binding inhibition. 360,000 tested, 2.8% active. Potency, µM, actives largely listed as inhibitors. P53350. Plk1 PBD binding of FITC phosphopeptide, fluorescence polarization; also: series mostly up to about 57 µM; nearly all actives have a fitted effect of over 65% in size
Target sequence (P53350 whole entry, looked up, the tested form may be a part): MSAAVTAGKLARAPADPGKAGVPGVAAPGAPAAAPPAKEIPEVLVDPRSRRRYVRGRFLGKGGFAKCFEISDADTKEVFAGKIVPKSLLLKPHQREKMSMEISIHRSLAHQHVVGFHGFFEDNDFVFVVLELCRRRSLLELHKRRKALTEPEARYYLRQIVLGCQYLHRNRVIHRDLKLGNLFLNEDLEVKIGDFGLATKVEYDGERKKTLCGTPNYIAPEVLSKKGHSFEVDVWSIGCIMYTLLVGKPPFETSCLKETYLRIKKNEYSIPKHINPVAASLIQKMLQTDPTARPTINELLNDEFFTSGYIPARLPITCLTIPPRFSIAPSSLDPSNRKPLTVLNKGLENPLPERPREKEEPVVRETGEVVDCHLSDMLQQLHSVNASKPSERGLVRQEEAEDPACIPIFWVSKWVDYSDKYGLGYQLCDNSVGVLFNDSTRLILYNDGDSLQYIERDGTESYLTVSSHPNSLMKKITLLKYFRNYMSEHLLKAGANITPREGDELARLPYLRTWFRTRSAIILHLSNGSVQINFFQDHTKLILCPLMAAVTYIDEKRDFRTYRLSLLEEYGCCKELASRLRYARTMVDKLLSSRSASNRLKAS
Sfp PPTase inh: blocks B. subtilis Sfp PPTase activity. Q9F4F7. Biochemical Sfp PPTase activity, qHTS. Potency, µM, most hits filed as inhibitors. 310,000 tested, 3.5% active. AID 1490;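 also: the enzyme is Sfp with the accession as filed and its product quenches rhodamine fluorescence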
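After 15 min at room temperature with compound, 15 nM Sfp received 5 uM rhodamine-CoA plus 12.5 uM BHQ-2-ybbR (50 mM Hepes pH 7.6, 10 mM MgCl2). Rate came from the fluorescence difference over 30 min, ex 525/em 598 nm.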
G9a block: inhibitors of human histone lysine methyltransferase G9a. Q96KQ7. G9a H3K9 monomethylation, AlphaScreen, 2 h. Potency, µM (series often up to 102 µM), hits mostly inhibitors. 350,000 tested, 8.8% active; also: nearly all actives have a fitted effect of over 75% in size
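Enzyme 20 nM + cpd, 15 min RT; add b-H3K9 pep 500 nM / SAM 20 uM; 2 h RT; anti-H3K9me1 Ab 0.5 ug/mL + SA donor / anti-rabbit acceptor beads 20 ug/mL each, 10 min; AlphaScreen read.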
JMJD2A Tudor inh: inhibitors of human JMJD2A Tudor domain | O75164 | AlphaScreen JMJD2A-Tudor / H3K4me3 peptide binding | Potency, µM (highest dose often 114 µM), actives largely listed as inhibitors | 390,000 tested, 4.4% active | AID 504339; also: nearly all actives have a fitted effect of over 50% in size
Numbers stand for hits; i = inactive; ? = inconclusive; nt = not tested or not shown; [ ] = another dose, or the depositor's remark. Calls follow the shape of the dose curve; as a rule, active = well fitted curve in the direction sought with a large enough effect; inconclusive = small, poorly fitted or top-dose-only effect, or another doubt; inactive = no such curve, though single readings can be large; an effect the other way counts as inactive or inconclusive.

SMILES | BAZ2B block | HP1b binding inh | PLK1 PBD block | Sfp PPTase inh | G9a block | JMJD2A Tudor inh
Cc1cc2c(s1)c1cnn(Cc3cc(F)c(F)c(F)c3)c(=O)c1n2C | nt | nt | nt | nt | nt | i
CC1=C(C(N)=O)C(c2ccccc2F)n2nc(-c3ccc(Cl)cc3)nc2N1 (stereo not given) | i | i | nt | nt | i | i
CC(C)Cn1c(N)c(C(=O)COC(=O)c2cccn2C)c(=O)n(C)c1=O | nt | i | i | nt | nt | i
OCc1ccccc1N=c1ssnc1Cl | ? | nt | nt | 8.9µM | i[2.33 µM] | nt
CC(=O)Nc1ccc(S(=O)(=O)NNC(=O)c2sc(=S)n(C)c2C)cc1 | i | i | i | i | i | 0.71µM
COc1ccccc1NC(=O)C1=C(C)Nc2nc(-c3ccc(N(C)C)cc3)nn2C1c1ccncc1 (stereo not given) | 50µM | i | i | i | ? | ?
COc1ccc2cc(CCNC(=O)c3ccc(Br)o3)c(=O)[nH]c2c1 | i | i | i | i | 50µM | i
CC[C@H](C)[C@H]1CNC(=S)N1CC1CCN(CCC23CC4CC(CC(C4)C2)C3)CC1 | nt | i | i | nt | nt | i
COc1ccc(S(=O)(=O)NNC(=O)C23CC4CC(CC(C4)C2)C3)cc1 | i | i | i | i | 79µM | i
COCCN(C(=O)COC(=O)COc1ccc2c(c1)CCC2)c1c(N)n(Cc2ccccc2)c(=O)[nH]c1=O | i | i | i | nt | i[0.501 µM] | i
Cc1[nH]n(-c2ccccc2)c(=O)c1C(=O)c1ccccc1 | i | i | i | i | ? | i
Cc1ccc2c(CC(=O)NCc3ccc4c(c3)OCO4)coc2c1 | i | i | i | i | i[12.7 µM] | i
Cc1ccc(C(=O)OCC(=O)NC2CCCCCC2)c(C)c1 | i | i | i | nt | i | i
COc1ccc(C2C(C(=O)c3ccco3)=C(O)C(=O)N2CCCn2ccnc2)c(OC)c1 (stereo not given) | 56.2µM | i | i | i | 50.1µM | 28.2µM
CC(=O)c1cccc(-n2c(CCC(=O)O)ccc2-c2ccc(C)cc2)c1 | i | i | i | i | i[2.33 µM] | i
Cc1ccnc2c1ccc1cccnc12 | 2.8µM | i | i | nt | 13µM | 5.6µM
Cc1ccc(-c2csc3ncnc(NCCC(=O)O)c23)cc1C | i | i | i | i | i | i
COc1ccc(OC)c(-n2c(-c3cccc(C)c3)n[nH]c2=S)c1 | ? | i | ? | 79µM | 1.1µM | ?
O=C(NN1CCOCC1)c1ccc(Cl)cc1[N+](=O)[O-] | i | i | i | i | i | i
CCOc1ccc2[nH]c(=O)c(CN(Cc3nnnn3Cc3ccco3)C3CCCCC3)cc2c1 | 45µM | i | i | 4µM | ? | i
CCOc1ccc(NC(=O)c2sc3nc4n(c(=O)c3c2C)CCCC4)cc1 | 31.6µM | i | nt | nt | 15.8µM | ?
O=C(c1ccc(S(=O)(=O)Cc2ccccc2F)c([N+](=O)[O-])c1)N1CCCC1 | i | i | 24µM | i | i | ?
C=CCn1c(SCCC)nc2ccccc2c1=O | nt | i | nt | nt | nt | i
CC(C)CN(C(=O)c1cccc([N+](=O)[O-])c1)c1c(N)n(CC(C)C)c(=O)[nH]c1=O | i | i | i | i | 50µM | i
O=C1CNC(=O)/C1=C/c1ccccc1 | i | i | 6µM | i | i | i
SMILES | BAZ2B block | HP1b binding inh | PLK1 PBD block | Sfp PPTase inh | G9a block | JMJD2A Tudor inh
Cn1c(NN)nc2sc3c(c2c1=O)CC(C)(C)OC3 | i | i | i | ? | i | ?
O=C(CNS(=O)(=O)c1ccc(F)cc1)N1CCCCCC1 | i | i | ? | ? | nt | i
Cc1ccc(NC(=O)Nc2cccc(Cl)c2)c(C(=O)O)c1 | i | i | 18.9µM | i | i | ?
COc1ccc(CCNc2nc(C)nc3c2oc2ccccc23)cc1OC | i | i | i | 28.2µM | i[12.7 µM] | i
COC(=O)c1cc2c(-c3ccccc3)c(C)c3ccccn3c-2c1C(=O)OC | 14.1µM | ? | i | i | 14.1µM | 44.7µM
COc1ccc(C2c3c(n(C)c4ccccc34)C(=O)N2CC(=O)Nc2cccc(F)c2)cc1 (stereo not given) | ? | i | nt | nt | i | i
Cc1nnc(SCC(=O)Nc2ccc(C(N)=O)cc2)n1-c1ccccc1 | i | i | i | i | i | i
COCCCN1C(=O)C(=O)/C(=C(/O)c2ccc(C)cc2)C1/C=C/c1ccccc1 (stereo not given) | i | i | i | i | 45µM | i
C=C(Cl)COc1cc(C)cc2oc(=O)cc(CC)c12 | i | i | i | i | i | i
CC(=O)Nc1ccc(SCCN2CC[C@@H](C(C)(C)C)CCC2=O)cc1 | i | i | 11µM | nt | i[2.33 µM] | i
Cc1cc(C)c(NC(=O)CSc2nnc(-c3ccccn3)n2N)c(Cl)c1 | 14µM | i | i | i | i | 45µM
O=C(c1ccccc1Oc1ccc(C(F)(F)F)cc1[N+](=O)[O-])N1CCOCC1 | i | i | i | i | i | i
COc1ccc(-c2nc(CSCC(=O)NC3CC3)c(C)o2)cc1OC | i | i | i | i | i | i
Cc1ccc(N/N=C/c2ccc(N3CCOCC3)cc2)cc1C | ? | 79µM | i | ? | 2.5µM | 40µM
Cc1nc(SCc2ccc(F)cc2)c2oc3ccccc3c2n1 | i | i | i | i | nt | i
CCOC(=O)c1cc(S(=O)(=O)N2CCN(c3ccc(C(C)=O)cc3)CC2)[nH]n1 | ? | i | nt | nt | 13µM | i
O=C(C(Cc1ccccc1)n1cccc1)N1CCN(Cc2ccccc2)CC1 (stereo not given) | 50µM | i | i | i | 32µM | ?
COc1ccc(-c2nnc(SCC(=O)NC(=O)NCc3ccccc3)o2)cc1 | i | i | i | ? | 44.7µM | i
COc1ccccc1Cn1cc(C(=O)c2ccc(C)cc2)c(=O)c2cc(F)cc(F)c21 | i | i | nt | nt | i | i
COC(=O)c1ccc(N2NC(=O)/C(=C/c3cc(OC)c(O)c(OC)c3)C2=O)cc1 | 45µM | ? | i | i | 2.8µM | ?
Cc1ccc(S(=O)(=O)NCCC(=O)OCC(=O)NCCc2ccccc2)cc1C | i | i | i | nt | i | i
Cc1cc(C(=O)NNc2ccc(F)cc2F)no1 | i | i | i | i | i | i
COCCN(Cc1nc2ccccc2c(=O)[nH]1)C(=O)COc1ccccc1-c1ccccc1 | i | i | i | nt | i[0.501 µM] | i
O=C1CN(S(=O)(=O)c2ccc(Br)cc2)c2ccccc2N1 | i | i | i | i | i | i
Cc1ccccc1-n1c([C@@H]2C[C@H]2c2ccccc2)n[nH]c1=S | i | i | i | i | nt | 45µM
N#Cc1ccccc1OCCCNC1CCCC1 | ? | ? | i | i | 20µM | i
CC(c1ccccc1)N1C(=O)c2ccc(C(=O)Nc3ccc(Br)cc3C(=O)O)cc2C1=O (stereo not given) | i | i | 24µM | i | nt | 50µM
COc1ccc(OC)c(NC(=O)CSc2sc3c(O)cc(=O)[nH]c3c2C#N)c1 | ? | ? | ? | i | ? | 15.8µM
